The source of these data is ChEMBL document CHEMBL3988442, “University of Dundee, Small-Polar-MMV Screening Library” (2021).

For some of these results: Potency and affinity values are given separately.

Design in all cases: scale not given: direction of the effect not stated beside the values
In test [1] the target is Protein translocase subunit SecA (Escherichia coli (strain K12)) (UniProt P10408). Briefly: Assay to Identify E. coli SecA ATPase Inhibitors. The test is classed as functional. The note with it: 30 µM.
In test [2] the target is T1, Ubiquitin-activating enzyme e1, putative (Leishmania donovani (strain BPK282A1)) (UniProt E9BSI1).
T1 sequence (whole entry): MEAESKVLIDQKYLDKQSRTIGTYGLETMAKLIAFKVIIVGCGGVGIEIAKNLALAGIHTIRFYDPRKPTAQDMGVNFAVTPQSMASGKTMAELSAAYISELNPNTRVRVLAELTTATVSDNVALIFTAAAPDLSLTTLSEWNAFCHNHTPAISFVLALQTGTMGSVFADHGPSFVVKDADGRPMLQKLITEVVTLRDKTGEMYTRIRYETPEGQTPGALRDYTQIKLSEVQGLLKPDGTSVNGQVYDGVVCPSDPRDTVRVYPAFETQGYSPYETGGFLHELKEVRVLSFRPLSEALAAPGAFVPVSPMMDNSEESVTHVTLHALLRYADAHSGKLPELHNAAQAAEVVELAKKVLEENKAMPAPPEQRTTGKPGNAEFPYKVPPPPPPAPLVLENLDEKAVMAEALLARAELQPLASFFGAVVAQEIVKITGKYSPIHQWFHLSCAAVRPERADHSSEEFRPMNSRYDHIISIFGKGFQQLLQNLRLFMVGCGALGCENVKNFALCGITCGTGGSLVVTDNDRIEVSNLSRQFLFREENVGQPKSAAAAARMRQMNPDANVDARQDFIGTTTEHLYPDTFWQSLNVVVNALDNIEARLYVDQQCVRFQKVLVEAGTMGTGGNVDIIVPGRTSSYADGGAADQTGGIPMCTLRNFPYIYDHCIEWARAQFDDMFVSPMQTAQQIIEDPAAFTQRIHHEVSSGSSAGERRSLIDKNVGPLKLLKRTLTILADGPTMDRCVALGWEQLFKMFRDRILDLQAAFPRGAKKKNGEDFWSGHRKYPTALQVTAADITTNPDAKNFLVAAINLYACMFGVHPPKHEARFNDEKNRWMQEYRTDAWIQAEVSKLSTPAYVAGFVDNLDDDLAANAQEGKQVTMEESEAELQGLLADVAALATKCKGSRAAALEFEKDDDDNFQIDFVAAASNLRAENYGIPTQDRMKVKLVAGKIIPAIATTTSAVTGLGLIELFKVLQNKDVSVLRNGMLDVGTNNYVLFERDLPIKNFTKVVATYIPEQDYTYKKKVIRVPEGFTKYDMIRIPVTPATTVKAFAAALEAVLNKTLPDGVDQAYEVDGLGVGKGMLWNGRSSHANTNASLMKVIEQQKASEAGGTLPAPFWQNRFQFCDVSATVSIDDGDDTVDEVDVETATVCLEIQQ
Briefly: Leishmania donovani Ubiquitin Activating Enzyme (LdE1). It counts as functional. The note with it: 30 µM.

Test [3] addresses AMP-activated protein kinase, AMPK (Homo sapiens) (UniProt P54646+O43741+P54619+Q9UGJ0+Q9Y478+Q13131+Q9UGI9). The experiment in a line: AMP-dependent Kinase enzyme assay. An in vitro enzyme assay that detects ADP turnover that is directly proportional to AMPK activity. This uses naive AMPK that is activated during the assay with MK-8722. The test is classed as functional. Conditions: 30 µM.

In test [4] the target is Sialic acid-binding Ig-like lectin 9 (Homo sapiens) (UniProt Q9Y336). Briefly: Hs-Siglec9 ALPHAscreen SOP 20170721. Conditions: 10 µM. A general note: In Alpha technology, singlet oxygen from a donor bead excites a nearby acceptor bead.
For a further test, the system named is Trypanosoma cruzi. Briefly: Trypanosoma cruzi phosphomannomutase and mannose-1-phosphate guanylyltransferase assay. Conditions: 10 µM. The test is classed as functional.
Test [5] addresses T2, Arginase-2, mitochondrial (Homo sapiens) (UniProt P78540).
T2 sequence (whole entry): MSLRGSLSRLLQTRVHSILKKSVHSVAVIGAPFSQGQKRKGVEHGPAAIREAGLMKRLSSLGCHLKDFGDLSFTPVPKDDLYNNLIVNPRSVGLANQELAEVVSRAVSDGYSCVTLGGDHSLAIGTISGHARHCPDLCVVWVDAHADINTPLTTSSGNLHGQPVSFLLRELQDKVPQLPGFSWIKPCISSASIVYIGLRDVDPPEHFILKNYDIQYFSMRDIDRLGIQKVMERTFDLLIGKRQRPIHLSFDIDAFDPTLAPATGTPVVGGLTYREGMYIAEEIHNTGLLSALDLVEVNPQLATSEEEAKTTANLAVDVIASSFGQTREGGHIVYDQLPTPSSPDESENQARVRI
The experiment in a line: in vitro enzyme assay to detect the production of urea directly proportional to the activity of Arginase II. Also: in the data most compounds retested in dose-response had high values. It counts as functional. Conditions: 33.3 µM.

In test [6] the target is T3, Proteasome subunit beta (Trypanosoma cruzi) (UniProt O96673).
T3 sequence (whole entry): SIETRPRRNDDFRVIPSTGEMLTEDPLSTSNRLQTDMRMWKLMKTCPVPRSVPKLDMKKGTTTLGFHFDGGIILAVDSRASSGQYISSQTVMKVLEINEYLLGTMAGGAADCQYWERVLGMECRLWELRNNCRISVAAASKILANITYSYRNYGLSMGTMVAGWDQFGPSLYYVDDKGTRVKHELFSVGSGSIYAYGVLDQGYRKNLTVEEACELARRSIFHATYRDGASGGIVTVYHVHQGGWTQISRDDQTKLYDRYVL
Briefly: Trypanosoma cruzi proteasome chymotrypsin-like activity (TcProtChymo) assay. Also: in the data most compounds retested in dose-response had high values. The test is classed as functional. The note with it: 9.37 µM.

The species entered for a further test is Homo sapiens. The experiment in a line: To identify inhibition of the IFN signalling (Jak-Stat) pathway via expression of an eGFP reporter gene under the control of an IFN-stimulated response element (ISRE) containing MxA promoter. The test is classed as functional. The note with it: 30 µM.
In test [7] the target is T4, Tyrosyl-tRNA synthetase, putative (Trypanosoma cruzi (strain CL Brener)) (UniProt Q4DSP6).
T4 sequence (whole entry): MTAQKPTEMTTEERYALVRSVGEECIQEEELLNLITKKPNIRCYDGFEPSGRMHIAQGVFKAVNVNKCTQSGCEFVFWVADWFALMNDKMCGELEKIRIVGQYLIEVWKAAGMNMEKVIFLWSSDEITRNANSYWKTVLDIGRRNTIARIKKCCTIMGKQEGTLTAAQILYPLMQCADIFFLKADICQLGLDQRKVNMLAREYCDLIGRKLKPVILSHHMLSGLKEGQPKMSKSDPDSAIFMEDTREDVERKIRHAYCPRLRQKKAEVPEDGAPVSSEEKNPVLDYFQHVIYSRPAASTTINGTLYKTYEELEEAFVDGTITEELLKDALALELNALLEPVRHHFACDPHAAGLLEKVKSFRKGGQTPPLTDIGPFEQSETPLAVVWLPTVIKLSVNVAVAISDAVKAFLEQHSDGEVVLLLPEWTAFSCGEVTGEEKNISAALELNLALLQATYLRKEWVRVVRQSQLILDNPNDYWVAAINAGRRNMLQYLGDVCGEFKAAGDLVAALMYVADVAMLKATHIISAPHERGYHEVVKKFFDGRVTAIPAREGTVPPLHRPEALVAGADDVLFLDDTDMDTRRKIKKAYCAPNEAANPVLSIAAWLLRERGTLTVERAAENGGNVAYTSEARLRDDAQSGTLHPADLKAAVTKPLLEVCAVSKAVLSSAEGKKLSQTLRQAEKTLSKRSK
The experiment in a line: Trypanosoma cruzi tyrosyl tRNA synthetase (TcYRS) _High Tyrosine SOP. Also: in the data most compounds retested in dose-response had high values. It counts as functional. Conditions: 30 µM.

Test [8] concerns the target T4, Tyrosyl-tRNA synthetase, putative (Trypanosoma cruzi (strain CL Brener)). Briefly: Trypanosoma cruzi tyrosyl tRNA synthetase (TcYRS) SOP. The test is classed as functional. The note with it: 30 µM.
In test [9] the target is Chromo domain-containing protein 1 (Saccharomyces cerevisiae (strain ATCC 204508 / S288c) (Baker's yeast)) (UniProt P32657). Briefly: ScCHD-1 Enzyme Inhibition Assay. Also: in the data most compounds retested in dose-response had high values. It counts as functional. Conditions: 30 µM.
Chain of Chromo domain-containing protein 1 (Saccharomyces cerevisiae (strain ATCC 204508 / S288c) (Baker's yeast)) (P32657 whole entry, the tested form may be a part): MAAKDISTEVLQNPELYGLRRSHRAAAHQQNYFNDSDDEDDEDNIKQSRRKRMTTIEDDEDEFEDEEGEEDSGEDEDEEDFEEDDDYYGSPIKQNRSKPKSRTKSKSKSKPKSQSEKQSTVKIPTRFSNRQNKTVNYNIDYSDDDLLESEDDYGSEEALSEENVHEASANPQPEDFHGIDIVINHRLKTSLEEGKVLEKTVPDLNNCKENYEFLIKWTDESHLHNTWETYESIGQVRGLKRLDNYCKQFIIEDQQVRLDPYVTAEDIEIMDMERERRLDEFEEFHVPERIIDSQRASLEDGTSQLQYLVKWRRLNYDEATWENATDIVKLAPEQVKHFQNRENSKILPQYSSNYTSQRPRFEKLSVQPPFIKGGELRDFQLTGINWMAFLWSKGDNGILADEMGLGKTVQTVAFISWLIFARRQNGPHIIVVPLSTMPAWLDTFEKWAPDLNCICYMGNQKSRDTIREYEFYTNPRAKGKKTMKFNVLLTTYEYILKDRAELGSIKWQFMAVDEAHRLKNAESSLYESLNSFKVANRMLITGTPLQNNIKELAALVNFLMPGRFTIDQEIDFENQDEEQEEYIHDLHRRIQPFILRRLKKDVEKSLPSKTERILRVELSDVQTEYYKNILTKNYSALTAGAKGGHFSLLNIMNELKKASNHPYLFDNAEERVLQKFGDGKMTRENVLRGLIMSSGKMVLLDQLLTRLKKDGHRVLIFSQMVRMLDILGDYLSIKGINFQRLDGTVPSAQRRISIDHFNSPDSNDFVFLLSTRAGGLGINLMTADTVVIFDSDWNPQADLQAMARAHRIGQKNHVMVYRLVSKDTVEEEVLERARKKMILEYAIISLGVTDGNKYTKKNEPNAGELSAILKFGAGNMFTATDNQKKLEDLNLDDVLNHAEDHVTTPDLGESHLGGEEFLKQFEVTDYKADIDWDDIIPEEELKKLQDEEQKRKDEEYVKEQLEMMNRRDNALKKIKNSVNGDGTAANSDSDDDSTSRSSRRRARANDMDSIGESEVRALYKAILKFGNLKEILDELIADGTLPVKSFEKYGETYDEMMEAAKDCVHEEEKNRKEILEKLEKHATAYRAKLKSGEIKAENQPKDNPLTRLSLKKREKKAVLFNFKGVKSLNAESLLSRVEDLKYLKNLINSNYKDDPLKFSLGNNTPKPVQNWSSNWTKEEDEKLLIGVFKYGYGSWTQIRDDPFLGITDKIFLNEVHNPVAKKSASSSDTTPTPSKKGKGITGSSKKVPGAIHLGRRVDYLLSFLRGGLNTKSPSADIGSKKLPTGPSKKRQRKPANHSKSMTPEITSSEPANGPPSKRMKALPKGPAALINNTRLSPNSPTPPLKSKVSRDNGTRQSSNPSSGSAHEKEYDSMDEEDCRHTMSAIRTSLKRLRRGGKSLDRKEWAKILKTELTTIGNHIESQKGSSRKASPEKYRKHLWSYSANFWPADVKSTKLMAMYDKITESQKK

Chain of Sialic acid-binding Ig-like lectin 9 (Homo sapiens) (Q9Y336 whole entry): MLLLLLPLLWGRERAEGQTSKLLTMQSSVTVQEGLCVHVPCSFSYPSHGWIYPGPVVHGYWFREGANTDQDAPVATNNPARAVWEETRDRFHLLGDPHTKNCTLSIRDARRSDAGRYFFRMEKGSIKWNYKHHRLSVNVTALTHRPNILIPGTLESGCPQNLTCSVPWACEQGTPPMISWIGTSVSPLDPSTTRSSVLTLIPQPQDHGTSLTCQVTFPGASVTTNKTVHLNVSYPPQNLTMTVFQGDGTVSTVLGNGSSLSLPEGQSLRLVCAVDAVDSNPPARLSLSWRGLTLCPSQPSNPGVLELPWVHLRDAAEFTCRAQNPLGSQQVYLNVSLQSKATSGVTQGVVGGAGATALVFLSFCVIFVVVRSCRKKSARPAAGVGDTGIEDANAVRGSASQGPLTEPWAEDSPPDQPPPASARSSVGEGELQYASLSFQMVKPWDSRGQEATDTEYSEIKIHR
Chain of Protein translocase subunit SecA (Escherichia coli (strain K12)) (P10408 whole entry): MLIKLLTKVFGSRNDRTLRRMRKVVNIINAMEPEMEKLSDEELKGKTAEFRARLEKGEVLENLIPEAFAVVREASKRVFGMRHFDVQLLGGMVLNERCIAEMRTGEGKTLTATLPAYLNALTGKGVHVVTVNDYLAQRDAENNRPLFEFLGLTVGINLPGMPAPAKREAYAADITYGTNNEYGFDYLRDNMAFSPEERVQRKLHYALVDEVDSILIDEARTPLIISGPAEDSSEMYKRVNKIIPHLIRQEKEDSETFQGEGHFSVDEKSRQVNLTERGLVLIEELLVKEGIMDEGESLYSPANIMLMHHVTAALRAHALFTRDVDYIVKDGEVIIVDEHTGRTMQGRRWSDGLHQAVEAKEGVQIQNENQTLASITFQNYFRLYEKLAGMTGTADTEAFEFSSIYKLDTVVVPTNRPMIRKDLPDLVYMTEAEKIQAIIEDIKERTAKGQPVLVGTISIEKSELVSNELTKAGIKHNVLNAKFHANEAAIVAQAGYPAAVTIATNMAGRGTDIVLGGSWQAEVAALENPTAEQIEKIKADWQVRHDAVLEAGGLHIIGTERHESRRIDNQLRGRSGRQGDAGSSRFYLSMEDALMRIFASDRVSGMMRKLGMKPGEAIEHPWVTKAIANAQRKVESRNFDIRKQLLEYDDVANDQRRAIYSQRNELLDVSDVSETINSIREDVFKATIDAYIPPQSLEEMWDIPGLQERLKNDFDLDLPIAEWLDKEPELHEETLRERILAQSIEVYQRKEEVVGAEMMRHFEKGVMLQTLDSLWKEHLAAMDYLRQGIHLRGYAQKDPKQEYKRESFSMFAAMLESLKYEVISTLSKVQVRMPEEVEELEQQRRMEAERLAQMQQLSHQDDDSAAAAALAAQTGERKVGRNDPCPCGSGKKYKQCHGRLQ

In the case of `Cn1cc(-c2csc(N3CCN(C(=O)OC(C)(C)C)CC3)n2)cn1`, the Percent Effect in test [1] is -0.688%; in test [2], 4.17%; in [3], -13.6%; in [4] it was 7.74%; in the test with Trypanosoma cruzi, 1.85%; in test [5], 30.5%. For the same compound, the Percent Effect was 8.42% in test [6]; 57.3% in the test listed under Homo sapiens; 10.5% in [7]; 12.8% in [8]; -1.57% in test [9].
On to `NC(=O)C1CCN(Cn2nc(-c3ccc(F)cc3)oc2=O)CC1`, for which the Percent Effect in test [1] is -3.92%; in test [2], 2.6%; in test [3], 9.43%; in test [4], 0.452%; with Trypanosoma cruzi, -22.7%; in [5] it was 4.14%. Further, the Percent Effect was 22% in test [6]; 24.3% in the test listed under Homo sapiens; -1.07% in [7]; 1.24% in [8]; -2.23% in test [9].
Turning to `Cc1n[nH]c(C2CN(C(=O)CCc3ccco3)CCO2)n1` (stereo not drawn), the Percent Effect is -1.8% in [1]; 7.89% in test [2]; 9.83% in test [3]; -2.52% in [4]; 3.6% in the test with Trypanosoma cruzi; 3.55% in test [5]. Besides, the Percent Effect in test [6] is 21%; in the test filed under Homo sapiens, 21.1%; in test [7], 2.13%; in test [8], 7.79%; in test [9], -3.66%.
Regarding `CC(C)N1CCC(Cc2cc(-c3cccc(C(=O)O)c3)ncn2)C1` (stereo not drawn), the Percent Effect is 1.6% in test [1]; -9.46% in test [2]; 7.52% in test [3]; 4.36% in test [4]; -1.78% with Trypanosoma cruzi; -0.232% in test [5]. In addition, the Percent Effect was 2.5% in [6]; 0.46% in the test filed under Homo sapiens; 2.15% in test [7]; 1.3% in test [8]; 20.8% in [9].
As to `Cn1ncc2c1CCCC2NCc1ccc(Cl)s1` (stereo not drawn), the Percent Effect is -4.36% in test [1]; 13% in test [2]; -34.6% in [3]; -13.6% in test [4]; -1.08% in the test with Trypanosoma cruzi; 2.74% in [5]. Further, the Percent Effect was 12.2% in [6]; 9.39% in the test filed under Homo sapiens; 6.67% in test [7]; 11.8% in [8]; -19.4% in test [9].
Turning to `Cc1ccc(SCC(=O)NS(=O)(=O)c2ccc3c(c2)OCCO3)cc1`, the Percent Effect was -2.38% in test [1]; -10.5% in test [2]; 2.56% in [3]; -1.45% in test [4]; 5.45% in the test with Trypanosoma cruzi; -2.68% in [5]. The Percent Effect was 15% in test [6]; 3.33% in the test filed under Homo sapiens; -6.37% in test [7]; -7.32% in test [8]; -0.431% in test [9].
Take `CCc1cnc(N2CCC(=O)N(CC3CC3)C(C(C)C)C2)nc1` (stereo not drawn): the Percent Effect is 3.49% in test [1]; 13.5% in test [2]; -2.35% in test [3]; 11.8% in [4]; -0.965% in the test on Trypanosoma cruzi; 4.29% in [5]. The Percent Effect in [6] is 8.62%; in the test filed under Homo sapiens, 29.3%; in [7] it was 3.7%; in test [8], 12.2%; in test [9], -1.36%.
For the compound `Nc1cc2c(nn1)CCN(C(=O)CC1CCCC1)C2`, the Percent Effect in [1] was -3.9%; in test [2] it was 10.1%; in test [3] it was -4.63%; in test [4], 16.5%; in the test with Trypanosoma cruzi, -3.12%; in [5] it was -0.38%. The Percent Effect in [6] was -0.246%; in the test filed under Homo sapiens, -1.92%; in test [7], 7.39%; in [8], 13.9%; in test [9] it was -5.84%.
